Each structure is given as a SMILES string.

The residual activity is the signal under treatment as a percentage of the control signal.

One experiment has as its target T1, Serine/threonine-protein kinase ULK3 (Homo sapiens) (UniProt Q6PHR2).
T1 sequence (whole entry): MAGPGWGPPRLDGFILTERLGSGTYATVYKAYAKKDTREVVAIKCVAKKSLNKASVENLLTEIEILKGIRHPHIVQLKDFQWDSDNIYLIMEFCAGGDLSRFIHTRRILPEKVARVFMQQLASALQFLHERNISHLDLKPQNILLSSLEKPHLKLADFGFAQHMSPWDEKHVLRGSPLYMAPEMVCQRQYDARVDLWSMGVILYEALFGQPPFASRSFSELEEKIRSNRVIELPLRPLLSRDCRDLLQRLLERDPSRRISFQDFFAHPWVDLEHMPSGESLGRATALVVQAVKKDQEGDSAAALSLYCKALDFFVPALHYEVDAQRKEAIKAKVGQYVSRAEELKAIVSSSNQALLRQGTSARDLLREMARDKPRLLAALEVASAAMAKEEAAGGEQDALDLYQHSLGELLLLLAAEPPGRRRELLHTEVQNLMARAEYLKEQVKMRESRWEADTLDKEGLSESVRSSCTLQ
As to conditions: at 1 µM.
For `Nc1cccc(-c2cc3c(Oc4cccc(O)c4)ncnc3[nH]2)c1`, the residual activity was found to be 31%.
On the same count and under the same terms, to `COc1ccc(S(=O)(=O)N(CCO)c2ccccc2CN(C)C/C=C/c2ccc(Cl)cc2)cc1` belongs 93%.
Turning to `O=C1Nc2ccccc2/C1=C1/Nc2ccccc2/C1=N\OCCC(O)CO` (configuration not stated), the residual activity stood at 27%.
In the case of `COc1cc2ncnc(Nc3ccc(NC(=O)c4ccccc4)cc3)c2cc1OC`, the residual activity was 99%.
On the same count and under the same terms, next, `N#Cc1cnc2cnc(NCc3cccnc3)cc2c1Nc1ccc(F)c(Cl)c1`: 100%.
The same measure, in the same setting: next, `Ic1cccc(CSc2nnc(-c3ccncc3)o2)c1`: 86%; `O=C(Nc1cccc(Nc2cc(Nc3cccc(C(F)(F)F)c3)ncn2)c1)C1CC1`: 110%; `O=[N+]([O-])c1ccc(-c2nc(-c3ccc(F)cc3)c(-c3ccncc3)[nH]2)cc1`: 103%.
As to `N#CC(C#N)=C(N)/C(C#N)=C/c1ccc(O)cc1`, the residual activity came to 100%.
Consider `O=Nc1c(-c2c(O)[nH]c3ccccc23)[nH]c2ccccc12`, for which the residual activity is 55%.
For `CN(C)CCCn1cc(C2=C(c3c[nH]c4ccccc34)C(=O)NC2=O)c2ccccc21`, the residual activity amounted to 101%.
On to `O=C1Nc2cc(Br)ccc2/C1=C1/Nc2ccccc2/C1=N\O`, for which the residual activity amounted to 55%.
On the same count and under the same terms, to `O=C1NC(=O)/C(=C/c2ccc3c(c2)OC(F)(F)O3)S1` belongs 105%.
Turning to `CC(=O)c1ccc(N2CCOCC2)cc1O`, the residual activity was found to be 106%.
As for `Nc1n[nH]c2nnc(-c3c(-c4ccccc4)nn4ccccc34)cc12`, the residual activity was determined as 92%.
On the same count and under the same terms, next, `Nc1nc(Nc2ccc(S(N)(=O)=O)cc2)nn1C(=S)Nc1c(F)cccc1F`: 0%; `Cn1cnc2cc3c(Nc4cccc(Br)c4)ncnc3cc21`: 112%.

For another experiment, the target named is T1, Serine/threonine-protein kinase ULK3 (Homo sapiens). As to conditions: at 10 µM.
As to `c1ccc(-c2n[nH]cc2-c2ccnc3ccccc23)nc1`, the residual activity was 98%.
Regarding `Cn1nc2c3c(cccc31)C(=O)c1ccccc1-2`, the residual activity worked out at 84%.
Regarding `COc1ccc(CNc2nc(N(CCO)CCO)nc3c2ncn3C(C)C)cc1`, the residual activity worked out at 82%.
With `CO[C@@H]1[C@H](N(C)C(=O)c2ccccc2)C[C@H]2O[C@]1(C)n1c3ccccc3c3c4c(c5c6ccccc6n2c5c31)C(=O)NC4`, the residual activity was found to be 5%.
`C[C@@H](N)[C@H]1CC[C@H](C(=O)Nc2ccncc2)CC1`: the residual activity was determined as 68%.
As to `Cc1cccc(-c2[nH]c(C(C)(C)C)nc2-c2ccc3c(c2)OCO3)n1`, the residual activity was 96%.
In the case of `Cc1cc(Nc2nc(-c3ccccc3)nc3ccccc23)n[nH]1`, the residual activity amounted to 4%.
Same read-out and setting: next, `O=C1Nc2ccc(Br)cc2/C1=C\c1cc2c([nH]1)CCCC2`: 55%; `Cc1cc2ncc(-c3ccccc3)nc2cc1C`: 96%.
With `CCN(CC)C(=O)c1ccc(Nc2nc(OCC3CCCCC3)c3nc[nH]c3n2)cc1`, the residual activity was determined as 8%.
Take `O=C1c2ccccc2-[n+]2ccc3c([nH]c4ccccc43)c21`: the residual activity was 95%.
Take `Cc1ccc(S(=O)(=O)/C=C/C#N)cc1`: the residual activity turned out to be 98%.
With `c1ccc2c(-c3ccncc3)c[nH]c2c1`, the residual activity turned out to be 82%.
The same measure, in the same setting: to `Cc1cncc2cccc(S(=O)(=O)N3CCCN(C(=O)CN)C[C@H]3C)c12` belongs 59%; to `N#CCCc1ccc2c(c1)-c1[nH]c3ccc([N+](=O)[O-])cc3c1CC(=O)N2`, 6%; to `c1ccc(-c2n[nH]c3c2oc2ccccc23)cc1`, 71%.
With `CO[C@H]1C[C@@H]2CC[C@@H](C)[C@@](O)(O2)C(=O)C(=O)N2CCCC[C@H]2C(=O)O[C@H]([C@H](C)C[C@@H]2CC[C@@H](O)[C@H](OC)C2)CC(=O)[C@H](C)/C=C(\C)[C@@H](O)[C@@H](OC)C(=O)[C@H](C)C[C@H](C)/C=C/C=C/C=C/1C`, the residual activity is 94%.
In the case of `Nc1cccc(-c2cc3c(Oc4cccc(O)c4)ncnc3[nH]2)c1`, the residual activity stood at 6%.
Same read-out and setting: next, `COc1ccc(S(=O)(=O)N(CCO)c2ccccc2CN(C)C/C=C/c2ccc(Cl)cc2)cc1`: 95%; `O=C1Nc2ccccc2/C1=C1/Nc2ccccc2/C1=N\OCCC(O)CO` (configuration not stated): 5%.
On to `COc1cc2ncnc(Nc3ccc(NC(=O)c4ccccc4)cc3)c2cc1OC`, for which the residual activity turned out to be 69%.
Regarding `N#Cc1cnc2cnc(NCc3cccnc3)cc2c1Nc1ccc(F)c(Cl)c1`, the residual activity was 88%.
Turning to `Ic1cccc(CSc2nnc(-c3ccncc3)o2)c1`, the residual activity was determined as 92%.
Turning to `O=C(Nc1cccc(Nc2cc(Nc3cccc(C(F)(F)F)c3)ncn2)c1)C1CC1`, the residual activity turned out to be 94%.
Consider `O=[N+]([O-])c1ccc(-c2nc(-c3ccc(F)cc3)c(-c3ccncc3)[nH]2)cc1`, for which the residual activity was found to be 103%.
Turning to `N#CC(C#N)=C(N)/C(C#N)=C/c1ccc(O)cc1`, the residual activity is 92%.
Regarding `O=Nc1c(-c2c(O)[nH]c3ccccc23)[nH]c2ccccc12`, the residual activity is 12%.
As for `CN(C)CCCn1cc(C2=C(c3c[nH]c4ccccc34)C(=O)NC2=O)c2ccccc21`, the residual activity worked out at 61%.
Regarding `O=C1Nc2cc(Br)ccc2/C1=C1/Nc2ccccc2/C1=N\O`, the residual activity was found to be 16%.
`COc1cc2ncc(-c3ccccc3)nc2cc1OC`: the residual activity is 86%.
On the same count and under the same terms, next, `O=C1NC(=O)/C(=C/c2ccc3c(c2)OC(F)(F)O3)S1`: 89%; `CC(=O)c1ccc(N2CCOCC2)cc1O`: 90%.
Turning to `Nc1n[nH]c2nnc(-c3c(-c4ccccc4)nn4ccccc34)cc12`, the residual activity is 87%.
Consider `Nc1nc(Nc2ccc(S(N)(=O)=O)cc2)nn1C(=S)Nc1c(F)cccc1F`, for which the residual activity is 1%.
For `Cn1cnc2cc3c(Nc4cccc(Br)c4)ncnc3cc21`, the residual activity amounted to 74%.

The record behind these values is ChEMBL document CHEMBL2218924, “A broad activity screen in support of a chemogenomic map for kinase signalling research and drug discovery” (Biochem J, 2013).
